From PubChem BioAssay (EPA / NIEHS)
Inconclusive results are not listed. Calls of active or inactive are those of the source. Rule for the calls, unless noted: active = hit-call score of the fitted dose curve at least 0.9, where 1 is the maximum; inactive = score below 0.9.

How the values were obtained:
[1] = CCTE_Shafer_MEA_acute_spike_number: CCTE's Neural Acute Assay for Total Number of Spikes, Shafer Lab (AID 2284008);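 for AC50: curve fitted for decrease in spike count so AC50 reflects inhibitors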
In short: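 Primary rat cortical neurons on 16-electrode MEA wells; on DIV 13 or 15, 40-min baseline then 40-min recording with compound (0.03-40 uM) at 37 C. Spikes detected at 8x rms noise; percent change versus baseline, DMSO as negative control.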

[2] = CCTE_Harrill_HTTr_Viability_MCF7: CCTE's 6-hour Cell Viability Assessment for the High-Throughput Transcriptomics (HTTr) Platform, in MCF-7 cells cultured in DMEM + 10% fetal bovine serum, Harrill Lab (AID 2284010)
In short: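 Viability measured through PI dye exclusion by high-content imaging at 6 h post-dosing.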

[3] = CCTE_Harrill_HTTr_Apoptosis_MCF7: CCTE's 6-hour Apoptosis Assessment for the High-Throughput Transcriptomics (HTTr) Platform, in MCF-7 cells cultured in DMEM + 10% fetal bovine serum, Harrill Lab (AID 2284011)
In short: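 MCF-7 cells in DMEM + 10% fetal bovine serum were exposed to chemicals for 6 hours over an eight-point dilution series. Caspase-3/7 activation was imaged by high content imaging with CellEvent Caspase 3/7 Green; bidirectional fitting used DMSO as baseline.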

[4] = CCTE_Harrill_HTTr_CellCount_MCF7: CCTE's Cell Proliferation Assessment for the High-Throughput Transcriptomics (HTTr) Platform, Harrill Lab (AID 2284012; active = hit-call score of the fitted dose curve at least 0.9, where 1 is the maximum;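 note: count of Hoechst-stained nuclei per well by high-content imaging in MCF-7 cells; cells exposed to compound for six hours; intended direction is loss of nuclei count meaning fewer cells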)
In short: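 Nuclei counting (Hoechst, high content imaging) in MCF-7 after a 6 h treatment at eight concentrations. Activity fitted bidirectionally, DMSO as negative control.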

[5] = CCTE_Shafer_MEA_acute_burst_duration_mean: CCTE's Neural Acute Assay for Mean Burst Duration, Shafer Lab (AID 2284014);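 note: hits are decreases in mean burst duration relative to DMSO controls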
In short: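 Primary rat cortical neurons on 16-electrode MEA wells, treated on DIV 13 or 15 with compound (0.03-40 uM; ≥3 wells each). 40-min baseline and 40-min exposure recordings at 37 C; percent change in mean burst duration per well versus DMSO.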

[6] = CCTE_Shafer_MEA_acute_interburst_interval_mean: CCTE's Neural Acute Assay for Mean Interburst Interval, Shafer Lab (AID 2284016);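 note: percent change of mean interburst interval versus each well's own pre-dose baseline; curves fitted for decrease in interburst interval relative to DMSO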
In short: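 MEA recording of spontaneous network bursting in primary rat cortical cultures; mean interburst interval was compared before and after a 40-min compound exposure (0.03-40 uM) and expressed as percent change, relative to DMSO.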

[7] = CCTE_Shafer_MEA_acute_burst_percentage_std: CCTE's Neural Acute Assay for Standard Deviation of Burst Percentage, Shafer Lab (AID 2284018);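 note: fitted in the negative direction so actives lower burst percentage SD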
In short: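 Primary rat cortical neurons on 16-electrode MEA wells were recorded 40 min at baseline (DIV 13 or 15), then 40 min after compound (0.03-40 uM), at 37 C. Well value is SD across electrodes of spikes-in-bursts/total spikes; endpoint is percent change, DMSO-referenced.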

[8] = CCTE_Shafer_MEA_acute_per_network_burst_spike_number_mean: CCTE's Neural Acute Assay for Average Number of Spikes in a Network Burst, Shafer Lab (AID 2284019);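 for AC50: curve fitted for loss of signal so actives reduce spikes per network burst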
In short: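 Primary rat cortical neurons on 16-electrode MEA wells, DIV 13 or 15, 37 C; 40-min baseline then 40-min recording with compound (0.03-40 uM). Spikes per network burst (total spikes/number of bursts) expressed as percent change from baseline, DMSO reference.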

Measured: AC50

C/C=C/c1ccc(OC)cc1
inactive: all assays above

CCCCCCCC(=O)OC
inactive: [2] | [3]

COc1ccc(C(=O)Nc2nc3ccccc3c(NCc3ccccc3)c2C#N)cc1
inactive: [2] | [3]

CCCCC(CC)COP(=O)(OCC(CC)CCCC)OCC(CC)CCCC (stereo unspecified)
not listed: [4]
inactive: all other assays above

COc1ccc(OC(F)(F)F)cc1CN[C@H]1CCCN[C@H]1c1ccccc1
inactive: [2] | [3] | [5]
active: [1] 1.72 µM | [6] 7.18 µM | [7] 4.15 µM | [8] 2.07 µM

CC(N)=O
inactive: all assays above

CC(=O)OCC(COC(C)=O)OC(C)=O
inactive: [2] | [3]

CCCCC(CC)COC(=O)CCCCCCCC(=O)OCC(CC)CCCC (stereo unspecified)
inactive: [2] | [3]

CC(COCC(C)OC(=O)c1ccccc1)OC(=O)c1ccccc1 (stereo unspecified)
inactive: [2] | [3]

O=C(N[C@@H](c1ccccc1)[C@@H]1CCCCN1)c1cccc(C(F)(F)F)c1Cl
active: [1] 4.39 µM | [6] 7.65 µM
inactive: all other assays above

COC(=O)CCCC(=O)OC
inactive: [2] | [3]

CN(C)C(=O)NC1(c2ccccc2)CCN(CC[C@@]2(c3ccc(F)c(F)c3)CN(C(=O)c3ccccc3)CCO2)CC1
active: [1] 4.16 µM
inactive: all other assays above

CN(C)CCCN1c2ccccc2Sc2ccc(Cl)cc21
active: [2] 77.1 µM | [3] 50 µM | [7] 31.6 µM
inactive: all other assays above

OCC(CO)n1cnc(-c2ccc(F)cc2)c1-c1ccnc(Oc2ccccc2)n1
not listed: [4]
inactive: all other assays above

NC(=Nc1ccccc1)Nc1ccccc1
active: [1] 2.02 µM | [6] 1.27 µM
not listed: [4]
inactive: all other assays above

CN(C)C(=O)NC1(c2ccccc2)CCN(CCC[C@]2(c3ccc(Cl)c(Cl)c3)CCCN(C(=O)c3ccccc3)C2)CC1
active: [5] 1.07 µM | [7] 1.83 µM
not listed: [4]
inactive: all other assays above

CC(C)COC(=O)CCCCC(=O)OCC(C)C
not listed: [4]
inactive: all other assays above

O=C(O)CN(CC(=O)O)CC(=O)O
not listed: [4]
inactive: all other assays above
